# In PubChem BioAssay AID1220 (Sanford-Burnham Center for Chemical Genomics, 2008):
# Screen size: about 190,000 compounds; about 1,300 (0.68%) were called active. Cut-off read from the data, not from the text of the source: active = inhibition above about 50%; inactive = the rest. Shown is part of a subset that was picked to be rich in actives.
# Target: Mannose-6-phosphate isomerase (Homo sapiens) (UniProt P34949)
# Test: MPI inhibition at elevated mannose 6-phosphate – biochemical, fluorescence intensity, high mannose 6-phosphate, primary screen (AID 1220)
# Settings: recombinant PMI enzyme, coupled fluorescence intensity; at 20 µM; hits give high values
# Chain of Mannose-6-phosphate isomerase (Homo sapiens) (P34949 whole entry, looked up): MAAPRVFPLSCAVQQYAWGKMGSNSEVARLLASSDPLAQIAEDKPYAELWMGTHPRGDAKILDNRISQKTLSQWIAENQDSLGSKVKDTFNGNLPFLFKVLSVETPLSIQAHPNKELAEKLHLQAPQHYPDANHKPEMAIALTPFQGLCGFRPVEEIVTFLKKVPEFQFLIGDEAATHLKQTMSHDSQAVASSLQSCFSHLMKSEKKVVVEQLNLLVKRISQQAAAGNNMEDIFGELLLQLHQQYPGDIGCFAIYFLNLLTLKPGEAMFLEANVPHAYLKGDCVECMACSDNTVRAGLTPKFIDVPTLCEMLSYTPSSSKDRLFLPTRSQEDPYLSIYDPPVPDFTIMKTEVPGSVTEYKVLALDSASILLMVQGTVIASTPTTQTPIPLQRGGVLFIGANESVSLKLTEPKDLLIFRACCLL
row,Structure (SMILES),inhibition
1,O=C(C1CC1)N1CCc2cc(Br)cc(S(=O)(=O)NC3CCCCC3)c21,2.5% (inactive)
2,Cc1ccc(NS(=O)(=O)c2ccc(Br)cc2)nc1,0.3% (inactive)
3,O=C(CNc1cccc2ccccc12)c1ccc([N+](=O)[O-])cc1,57.5% (active)
4,Oc1[nH]c2ccccc2c1/C=N/c1nccs1,-1% (inactive)
5,Cc1cc(NC(=O)C2CC2)ncc1NC(=O)C12CC3CC(CC(C3)C1)C2,5.3% (inactive)
6,CC(=O)c1cccc(N(C(=O)CNC(=O)c2ccco2)C(C(=O)NCc2ccco2)c2ccccc2)c1 (centres undefined),-1.4% (inactive)
7,COC(=O)CSc1nc(C)cc(N2CCOCC2)n1,-3.4% (inactive)
8,COc1ccc(S(=O)(=O)N=C2C=C(C)C(=O)C(C)=C2)cc1,61.5% (active)
9,CCOC(=O)c1cnc2ccc(OC)cc2c1NCc1ccccc1,27.2% (inactive)
10,COc1cc(C(=O)ON=C2C=C(C)C(=O)C(C)=C2)cc(OC)c1OC,59.8% (active)
11,Cc1cc(N2CCOCC2)nc2ccc(NC(=S)N3CCN(Cc4ccccc4)CC3)cc12,35.3% (inactive)
12,CCn1c2ccccc2c2cc(NC(=O)C(=O)N3CCOCC3)ccc21,50.2% (active)
13,COc1ccc(-n2c(C(C)(C)C)csc2=Nc2c(C)n(C)n(-c3ccccc3)c2=O)cc1,5.7% (inactive)
14,Nc1nc(Cl)cc(Sc2ccc3ccccc3c2)n1,1% (inactive)
15,CN1CCN(C(=O)C2=C[C@@H](c3ccccc3)C[C@@H](OCc3ccc(CO)cc3)O2)CC1,1.7% (inactive)
16,O=C(CCNC(=O)Cn1ccc2ccccc2c1=O)NCCCN1CCOCC1,10.9% (inactive)
17,COC(=O)c1c(C)[nH]c(O)c1C=Nc1ccc(C#N)cc1,1.7% (inactive)
18,CC(=O)NC(CC(=O)NC12CC3CC(CC(C3)C1)C2)c1ccccc1 (centres undefined),1.3% (inactive)
19,CCOc1ccc(C(Nc2cccnc2)c2cc(Cl)c3cccnc3c2O)cc1 (centres undefined),66% (active)
20,Cn1c(-c2ccccc2)c(C(=O)CCl)c2ccccc21,-33.5% (inactive)
21,CN1CCN(c2ccc(NC(=O)c3sc4ccccc4c3Cl)cc2)CC1,10.7% (inactive)
22,CCOC(=O)c1cc2c(C)n(-c3ccc(N(C)C)cc3)c(C)c2cc(C(=O)OCC)c1=O,37.3% (inactive)
23,COc1cc(NC(=O)C2CCCCC2)c2ncccc2c1,4.2% (inactive)
24,CCOc1ccccc1NC(=S)NCC1CCCO1 (centres undefined),-3.2% (inactive)
25,Cc1ccccc1N=Cc1cc2c(cc1[N+](=O)[O-])OCO2,53.3% (active)

row,Structure (SMILES),inhibition
1,O=c1cc(C(F)(F)F)nc(-c2ccccc2)[nH]1,0.9% (inactive)
2,O=C1c2cccc3c(O)ccc(c23)C(=O)N1Cc1ccco1,64.3% (active)
3,Cc1ccc(C(=O)Nc2ccc(Br)cc2)cc1S(=O)(=O)Nc1ccccn1,3.7% (inactive)
4,Cc1ccc(S(=O)(=O)NNC(=O)c2sccc2-n2cccc2)cc1,-2.5% (inactive)
5,Cc1onc(-c2ccccc2)c1C(=O)Oc1cccnc1,-0.5% (inactive)
6,COc1cc(C2C3C(=O)N(Cc4ccccc4)C(=O)C3ON2c2ccccc2)cc(OC)c1O (centres undefined),54.2% (active)
7,O=C(NCCC1=CCCCC1)C(=O)NCC(c1ccco1)N1CCN(c2ccc(F)cc2)CC1 (centres undefined),2.7% (inactive)
8,COc1ccc(-c2nnc(SC)o2)c(OC)c1,2% (inactive)
9,O=C(NCCN1CCN(c2ccccc2)CC1)C1(S(=O)(=O)c2ccc(Cl)cc2)CC1,18% (inactive)
10,CC1CC(N(C(=O)c2ccco2)c2ccccc2)c2ccccc2N1 (centres undefined),17.9% (inactive)
11,O=c1oc2c(CN3CCOCC3)c(O)ccc2c2ccccc12,0.8% (inactive)
12,CCOC(=O)c1cc2c(ccn2C)n1Cc1ccc(C#N)cc1,35.1% (inactive)
13,Cc1cc(C(F)F)n2nc(C(=O)Nc3ccccc3Br)nc2n1,-3.5% (inactive)
14,Cc1ccc(-n2nc3ccc(NC(=O)C(C)C)cc3n2)cc1,13.3% (inactive)
15,Cc1cc(NC(=O)c2ccccc2)n(-c2nc3ccccc3[nH]2)n1,59.2% (active)
16,CCN(CC)c1ccc(N2C(=O)c3ccccc3C2=O)cc1,4.2% (inactive)
17,COc1cc(C2C3C(=O)N(Cc4ccccc4)C(=O)C3ON2c2ccccc2)cc(OC)c1OC (centres undefined),7.3% (inactive)
18,Cc1ccc(OCCn2c(Br)nc3c2c(=O)n(C)c(=O)n3C)cc1,52.7% (active)
19,CCOC(=O)C1CCCN(C(=O)c2cn(CC)c(=O)c3cc(OC)c(OC)cc23)C1 (centres undefined),-1.3% (inactive)
20,CC(=O)Nc1ccc(S(=O)(=O)Nc2nc3ccccc3nc2N2CCCCCC2)cc1,2.2% (inactive)
21,O=C(NC1CCCCC1)C(c1ccco1)N(Cc1ccco1)C(=O)c1ccco1 (centres undefined),-4.5% (inactive)
22,CC1Cc2cc(/C(O)=C3/C(=O)C(=O)N(CCCn4ccnc4)C3c3ccncc3)ccc2O1 (centres undefined),-10.1% (inactive)
23,Cc1cc(C)nc(N/N=C/c2cccc3ccccc23)n1,-14.6% (inactive)
24,CCNC(=S)Nc1cc(OC)c(NC(=O)c2ccco2)cc1OC,33.9% (inactive)
25,CNC(=O)/C(C#N)=C/c1ccc(-c2ccc(OC)cc2[N+](=O)[O-])o1,29.2% (inactive)

row,Structure (SMILES),inhibition
1,O=C(O)Cn1c2c(c3ccccc31)CCCC2,58.5% (active)
2,COc1cc(OC)c([N+](=O)[O-])cc1/C=N/NC(=O)c1ccncc1,58.7% (active)
3,Cc1cccc(C(=O)NC2CCN(CC(=O)NCc3cccs3)CC2)c1,-0.6% (inactive)
4,Oc1ccc(/C=N/Nc2nc(N3CCCCCC3)nc(N3CCCCCC3)n2)c(O)c1,19.9% (inactive)
5,CN(C)C=C1C(=O)c2ccccc2C1=O,0.8% (inactive)
6,O=C(c1ccccc1)c1coc2c1C(=O)c1ccccc1C2=O,30.7% (inactive)
7,CCOC(=O)c1c(/N=C/c2cc(C)ccc2O)sc2c1CCN(C)C2,-5.7% (inactive)
8,Cc1nc2ccc(NC(=S)N3CCCC3)cc2nc1C,52.8% (active)
9,Cc1ccc(OCCC(=O)Nc2ccc(C)c(F)c2)cc1,16.2% (inactive)
10,C=CCn1c(SCC(=O)NC(=O)NC)nnc1C1CCCCC1,-11.2% (inactive)
11,Cc1cnc(CN2CCc3c([nH]c4ccccc34)C2CC(C)C)[nH]1 (centres undefined),11.2% (inactive)
12,COc1ccc(C(=O)CN(Cc2ccccc2)C2=NCCS2)cc1,-4.2% (inactive)
13,COc1ccc(C(NC(C)=O)c2c(O)ccc3ccccc23)cc1OC (centres undefined),8.9% (inactive)
14,Cc1[nH]n(-c2ccccc2)c(=O)c1/C=N/O,5.9% (inactive)
15,O=C(NCCNS(=O)(=O)c1ccccc1)N1CCOCC1,-0.7% (inactive)
16,Cc1ccc(-c2cnc(-c3ccncc3)o2)cc1,-3.1% (inactive)
17,CCCc1[nH]n(-c2nc3ccccc3s2)c(=O)c1C=NCC(C)C,0.7% (inactive)
18,COCCNC(=O)CSc1nc2ccccc2c(=O)n1CCCC(=O)NCc1ccccc1,-3% (inactive)
19,CCC(=O)NC(c1ccc(C)cc1)c1cc([N+](=O)[O-])c2cccnc2c1O (centres undefined),54.5% (active)
20,CCN1C(=O)/C(=C/C=C2/SCCN2C)SC1=S,27.6% (inactive)
21,O=C1c2ccccc2C(Nc2ccc3c(c2)OCO3)N1Cc1ccc2c(c1)OCO2 (centres undefined),23.7% (inactive)
22,Cn1cc(S(=O)(=O)CC(=O)N2CCCc3ccccc32)c2ccccc21,6.6% (inactive)
23,CCCCn1c2nc3ccccc3nc2c2c(=O)n(CCC(C)C)cnc21,-12.9% (inactive)
24,CC1(C)Oc2ccc(C(=O)N3CCOCC3)cc2N(CC(=O)Nc2ccccc2)C1=O,6.6% (inactive)
25,CC(NC(=S)Nc1cccc(C(F)(F)F)c1)C(C)(C)C (centres undefined),54.2% (active)

row,Structure (SMILES),inhibition
1,Cc1cc(C)cc(NC(=S)/C(=C(\[O-])c2ccc(Cl)s2)[n+]2cccc(C)c2)c1,51.9% (active)
2,O=C(Oc1c(CN2CCOCC2)cc(Cl)c2cccnc12)c1cccs1,56.4% (active)
3,Cc1ccc(CN(Cc2ccco2)C(=S)Nc2ccccc2C)cc1,8.6% (inactive)
4,Cc1ccc(O)c(NC(=O)c2noc3c2CCc2ccccc2-3)c1,13% (inactive)
5,CC1CCCCN1CCNC(=O)Cn1nc(-c2ccccc2)ccc1=O (centres undefined),-4.4% (inactive)
6,O=C(Nc1c(F)cc(F)cc1Br)c1cc2nc(C(F)F)cc(C(F)F)n2n1,18.1% (inactive)
7,COc1ccc(-n2c(C)cc(C(=O)COc3ccc(C)nc3[N+](=O)[O-])c2C)cc1,41% (inactive)
8,CCC(C)N(C(=O)CSc1nc(-c2ccccc2)cs1)C1CCS(=O)(=O)C1 (centres undefined),3.2% (inactive)
9,O=[N+]([O-])c1ccc(OCCN2CCNCC2)cc1,-5.8% (inactive)
10,CCNC(=S)N/N=C/c1ccccc1[N+](=O)[O-],-1.5% (inactive)
11,CCOc1cc(N2CCOCC2)c(OCC)cc1NC(=O)COc1ccccc1[N+](=O)[O-],23.9% (inactive)
12,CNc1cccc2c1C(=O)c1ccccc1C2=O,24.4% (inactive)
13,COc1ccc(NC(=O)c2ccco2)cc1S(=O)(=O)N1CCOCC1,-7.3% (inactive)
14,CCCN1C(=O)/C(=C\C=C2/C=CN(CC)c3ccccc32)SC1=S,65.3% (active)
15,CC1CCC(C(C)C)C(OC(=O)COC(=O)c2cccn2C)C1 (centres undefined),16% (inactive)
16,Cc1ccc2nc(N3CCN(c4ccccc4)CC3)c(C=O)c(=O)n2c1,50.4% (active)
17,Cc1cc(C)nc(SCCn2c(N3CCC(C)CC3)nc3c2c(=O)n(C)c(=O)n3C)n1,12.2% (inactive)
18,CCOc1cc(N2CCOCC2)c(OCC)cc1NC(=O)Cc1cccc2ccccc12,-0.6% (inactive)
19,COc1cc(C=C(c2nc3ccccc3s2)c2nc3ccccc3s2)cc(OC)c1O,54.4% (active)
20,Cc1cc(NC(=O)c2c(F)cccc2F)n(-c2nc3ccccc3[nH]2)n1,3% (inactive)
21,CCOc1cc(-c2c(C#N)c(N)nc3c2CCCC3)ccc1O,12.6% (inactive)
22,CN(C)c1nc(OCCNC(=O)Nc2ccc(Cl)cc2)nc(N(C)C)n1,1.2% (inactive)
23,Oc1cc2c(cc1C(c1ccc(Br)cc1)N1CCCC1)OCO2 (centres undefined),68.1% (active)
24,Cn1cnnc1SC/C(O)=C(\C#N)c1nc2ccccc2[nH]1,0.7% (inactive)
